ChEMBL document CHEMBL4513216, “Probing the Open Global Health Chemical Diversity Library for Multistage-Active Starting Points for Next-Generation Antimalarials” (ACS Infect Dis, 2020)
The whole screen tested about 69,000 compounds, of which about 8,600 (12%) showed an effect of 50% or more. The sample holds strong results, similar compounds and a random draw of the others, so the mix is not that of the screen.

What follows are compounds tested on Plasmodium berghei (assay: Screen against P. berghei liver stage (PbLuc), transformed with Luciferase, at 10uM). Details: tested at 10 uM.
Format: functional, HepG2

Structure (SMILES)	INHIBITION
Cc1ccsc1CN1CCC(c2nnc(Cn3cccn3)n2C)CC1	25.4%
Cc1nc(CN2CCC(N(C)Cc3noc(C(C)C)n3)C2)oc1C (stereo unspecified)	11.4%
CCn1ccc(NC(=O)CCn2nc(C)c3ccccc32)n1	-21.3%
Oc1ccccc1CN1CCC(n2cc(-c3ccc(F)cc3)nn2)CC1	55%
c1cc(CN2CCN3C[C@H](Oc4cncnc4)C[C@H]3C2)ccn1	-11.3%
COc1cccc(CCC(=O)Nc2c(C)nn(C)c2C)c1OC	31%
N#Cc1ccc(N2CCC3(CC2)CC(OCc2cccnc2)CO3)cc1 (stereo unspecified)	58.5%
CCS(=O)(=O)CCNc1nc(C2CCCC2)nc2c1cnn2C	1.93%
Cc1ccc2nc(C(=O)N3C[C@@H](C(=O)O)[C@H](c4ccccc4)C3)cn2c1	-46%
CCNC(=O)[C@@H]1C[C@H](NC(=O)Cn2ccnc2)CN1Cc1ccsc1	39.3%
O=C(NC1CC1)c1cc(Cl)ccc1-n1cnnn1	-3.59%
O=C(CCc1ccsc1)NC1CCN(c2cccc(F)c2)CC1	59.3%
CCN(c1ccc(C(=O)N2CCCCC2)cc1)S(=O)(=O)CC	40.3%
CCc1cnc2c(c1Nc1cccc(OC)c1)c(=O)n(C)c(=O)n2C	-31%
CSc1nc2ccsc2c(=O)n1CC(=O)N(C)C1CCCCC1	26.6%
COCC(=O)NC[C@]1(O)CN(Cc2ccc3c(c2)OCCO3)C[C@H]1O	66.8%
C[C@@H]1CCC[C@H](C)N1CC(=O)N1CCc2[nH]c(-c3ccccc3)nc2C1	64.8%
CCOCCOCc1cccc(CNc2cncc(-n3cccn3)n2)c1	24.2%
Cn1cc(CN2CC[C@@H]3[C@@H]2CCN3Cc2ccc3c(c2)OCO3)cn1	60.5%

Structure (SMILES)	INHIBITION
COc1ncccc1C(=O)N1CCC(Nc2ccc(C)nn2)CC1	33.7%
Cc1ccc(O)c(C(=O)N2CCOCC2c2c(C)nn(C)c2C)c1 (stereo unspecified)	-57.4%
COc1ccc(NC(=O)CSc2nncn2-n2cccc2)c(OC)c1	31.6%
CN(Cc1cccnc1)[C@@H]1CN(C(=O)CC2CC2)[C@@H]2CCCO[C@H]12	-31%
CC(C)CN1CC[C@@H]2[C@H](CC1)N(C(=O)c1ccccc1)CCS2(=O)=O	36.9%
O=C(CCNC(=O)c1ccoc1)Nc1cc(F)ccc1F	24.8%
Cc1nccn1C1CCCN(C(=O)c2ccc3c(c2)OCCCO3)C1 (stereo unspecified)	47%
COCC[C@]1(O)CCN(CC(=O)NCc2ccccn2)C[C@H]1C	25.4%
Cc1ccc(OCCSCCn2nc3ccccn3c2=O)cc1	22%
Cc1cccc(CN2CCC3(CCCN(Cc4cnn(C)c4)C3)C2=O)n1 (stereo unspecified)	0.618%
N#Cc1ncn(CC(=O)Cc2c(F)cccc2Cl)n1	26.8%
CCOc1ccc(C(=O)NC2CCN(c3ncccn3)CC2)cc1C	34.2%
CC(C)CC(CO)NS(=O)(=O)Cc1ccon1 (stereo unspecified)	23.8%
Cc1cccc(N2CCN(CCC(=O)NCc3cccnc3)CC2)c1	27.6%
Cc1ccsc1C(=O)N(C)Cc1ccncc1	3.1%
CNS(=O)(=O)c1ccc(CN(C)Cc2nc3ccc(F)cc3[nH]2)cc1	29%
CS(=O)(=O)N1CCC(c2nc3ccc(-c4cccc(F)c4)cn3n2)CC1	58.3%
Nc1nc2c(c(NC(Cn3cccn3)c3ccccc3)n1)CCNCC2 (stereo unspecified)	75.5%
COc1ccccc1C(=O)N1CCN(C(=O)CCn2ccnc2)CC1	-27.4%

Structure (SMILES)	INHIBITION
FC(F)(F)c1ccc2nc([C@H]3CCN(C4CCC4)C3)[nH]c2c1	39.2%
CC(C)C(=O)N1CCN(Cc2cnn(C)c2)CC2(CC(=O)N(C)C2)C1 (stereo unspecified)	-10.3%
COCCc1noc(CN(C)C(=O)c2cccc(N3CCCC3=O)c2)n1	13.9%
Cc1nc[nH]c1CN1C[C@H]2CC[C@@H](C1)N(C(=O)c1cnn(C)c1)C2	10.7%
CNC(=O)N1CCC2(CC1)CNc1ccc(F)cc12	10.5%
CC(C)c1nnc2n1CCN(Cc1ccc3c(c1)OCCO3)C2	-41.4%
Cc1cc(C)n(CC2CCCN2C(=O)c2cccc3c2OCO3)n1 (stereo unspecified)	25.15%
COc1cccc(CN2CCCCCC2c2cccc(F)c2)c1O (stereo unspecified)	-0.29%
COC(=O)[C@H](C)NC(=O)c1nc(C2CC2)n(-c2ccccc2Cl)n1	-20.8%
CCC(=O)N1CCc2nc3cc(OC)c(OC)cc3c(=O)n2CC1	59.1%
CC1CC(=O)c2cc(C(=O)N3CCc4ccccc43)c(=O)[nH]c2C1 (stereo unspecified)	21.5%
Cc1cc(C)n(C2CCCN(C(=O)c3ccc(N(C)C)nn3)C2)n1 (stereo unspecified)	13.2%
CCc1nc(CN2CCCN(c3nn4cc(C)nc4s3)CC2)no1	85.2%
Cc1[nH]c2nc(CNc3ccccc3Cl)nn2c(=O)c1C	-7.83%
CCOCCCNC(=O)CCSCc1csc(C)n1	63.8%
Cc1cc(C(=O)N2CC(O)CO2)c2ccc(C)c(C)c2n1 (stereo unspecified)	15%
Cc1ccnc(C2CCN(c3ccnc(C)n3)C2)n1 (stereo unspecified)	10.9%
c1ccc(-c2nc(CN3CCc4c(ncn4C4CC4)C3)cs2)cc1	34.1%
